Test results reported in PubChem BioAssay AID1159580 (chemical genetic matrix, 2015).
“And” between values parts separate entries of the source, which are not always exact repeats. Equal entries are not always repeated. Among all 5,500 compounds or so, about 2,000 (36%) were called active. Inconclusive results (about 18%) are left out. The list shows a part of the results. Unmarked numbers belong to inactive results. No stated cut-off is given here; in the data, active means normalized growth mostly below about 0.91 (no sharp cut-off); inconclusive means no clear call, values can overlap the other calls; inactive means mostly above about 0.92.

Assay: chemical genetic growth profiling, strain panel (AID 1159580);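 further: tested at 20 µM; growth read once vehicle control cultures reached saturation at 30 °C; 1 = growth at the plate median or of vehicle wells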
Conditions: growth OD

Structure (SMILES): O=C(O)CCCc1ccc(N(CCCl)CCCl)cc1
- normalized growth (S. cerevisiae deletion strains, locus YKL009W, strain mrt4, stronger effect = lower value): 0.92
- normalized growth (S. cerevisiae deletion strains, locus YKL068W, stronger effect = lower value): 0.973
- normalized growth (S. cerevisiae deletion strains, locus YKL085W, strain MDH1 (second series), stronger effect = lower value): 0.942
- normalized growth (S. cerevisiae deletion strains, locus YKL085W, strain MDH1, stronger effect = lower value): 0.942
- normalized growth (S. cerevisiae deletion strains, locus YKL160W, strain elf1, stronger effect = lower value): 0.927
- normalized growth (S. cerevisiae deletion strains, locus YKR001C, strain vps1, stronger effect = lower value): 0.985
- normalized growth (S. cerevisiae deletion strains, locus YKR026C, strain gcn3, stronger effect = lower value): 0.971
- normalized growth (S. cerevisiae deletion strains, locus YKR091W, strain srl3, stronger effect = lower value): 0.962
- normalized growth (S. cerevisiae deletion strains, locus YLL001W, strain dnm1, stronger effect = lower value): 1.01
- normalized growth (S. cerevisiae deletion strains, locus YLL026W, stronger effect = lower value): 0.984
- normalized growth (S. cerevisiae deletion strains, locus YLL041C, strain sdh2, stronger effect = lower value): 0.963
- normalized growth (S. cerevisiae deletion strains, locus YLR027C, strain aat2, stronger effect = lower value): 0.949
- normalized growth (S. cerevisiae deletion strains, locus YLR039C, strain RIC1, stronger effect = lower value): 0.974
- normalized growth (S. cerevisiae deletion strains, locus YLR058C, strain SHM2, stronger effect = lower value): 0.977
- normalized growth (S. cerevisiae deletion strains, locus YLR102C, strain apc9, stronger effect = lower value): 0.987
- normalized growth (S. cerevisiae deletion strains, locus YLR113W, strain HOG1, stronger effect = lower value): 0.838 (active)
- normalized growth (S. cerevisiae deletion strains, locus YLR221C, strain rsa3, stronger effect = lower value): 1.03
- normalized growth (S. cerevisiae deletion strains, locus YLR258W, strain gsy2, stronger effect = lower value): 0.96
- normalized growth (S. cerevisiae deletion strains, locus YLR262C, strain YPT6 (second series), stronger effect = lower value): 0.987
- normalized growth (S. cerevisiae deletion strains, locus YLR262C, strain YPT6, stronger effect = lower value): 0.915
- normalized growth (S. cerevisiae deletion strains, locus YLR268W, strain sec22, stronger effect = lower value): 0.981
- normalized growth (S. cerevisiae deletion strains, locus YLR320W, strain mms22, stronger effect = lower value): 0.993
- normalized growth (S. cerevisiae deletion strains, locus YLR330W, strain CHS5, stronger effect = lower value): 0.985
- normalized growth (S. cerevisiae deletion strains, locus YLR342W, strain FKS1 (second series), stronger effect = lower value): 0.96
- normalized growth (S. cerevisiae deletion strains, locus YLR342W, strain FKS1, stronger effect = lower value): 0.99
- normalized growth (S. cerevisiae deletion strains, locus YLR357W, strain rsc2, stronger effect = lower value): 0.948
- normalized growth (S. cerevisiae deletion strains, locus YLR370C, strain arc18, stronger effect = lower value): 0.959
- normalized growth (S. cerevisiae deletion strains, locus YLR371W, strain rom2, stronger effect = lower value): 0.992
- normalized growth (S. cerevisiae deletion strains, locus YLR384C, strain iki3, stronger effect = lower value): 0.979
- normalized growth (S. cerevisiae deletion strains, locus YLR418C, strain cdc73, stronger effect = lower value): 1.03
- normalized growth (S. cerevisiae deletion strains, locus YML016C, strain PPZ1, stronger effect = lower value): 0.984
- normalized growth (S. cerevisiae deletion strains, locus YML032C, strain rad52, stronger effect = lower value): 0.944
- normalized growth (S. cerevisiae deletion strains, locus YML120C, strain ndi1, stronger effect = lower value): 0.987
- normalized growth (S. cerevisiae deletion strains, locus YML124C, strain tub3, stronger effect = lower value): 0.989
- normalized growth (S. cerevisiae deletion strains, locus YMR058W, strain fet3, stronger effect = lower value): 0.979
- normalized growth (S. cerevisiae deletion strains, locus YMR078C, strain ctf18, stronger effect = lower value): 0.972
- normalized growth (S. cerevisiae deletion strains, locus YMR125W, strain sto1, stronger effect = lower value): 0.945
- normalized growth (S. cerevisiae deletion strains, locus YMR129W, stronger effect = lower value): 0.969
- normalized growth (S. cerevisiae deletion strains, locus YMR205C, strain PFK2, stronger effect = lower value): 0.992
- normalized growth (S. cerevisiae deletion strains, locus YMR223W, strain ubp8, stronger effect = lower value): 1.01
- normalized growth (S. cerevisiae deletion strains, locus YMR231W, strain pep5, stronger effect = lower value): 0.981
- normalized growth (S. cerevisiae deletion strains, locus YMR307W, strain GAS1, stronger effect = lower value): 0.922 and 0.985
- normalized growth (S. cerevisiae deletion strains, locus YNL067W, strain RPL9B, stronger effect = lower value): 1.02
- normalized growth (S. cerevisiae deletion strains, locus YNL071W, strain lat1, stronger effect = lower value): 0.964
- normalized growth (S. cerevisiae deletion strains, locus YNL153C, strain GIM3, stronger effect = lower value): 1.01
- normalized growth (S. cerevisiae deletion strains, locus YNL175C, strain NOP13, stronger effect = lower value): 1.04
- normalized growth (S. cerevisiae deletion strains, locus YNL183C, strain NPR1, stronger effect = lower value): 0.908
- normalized growth (S. cerevisiae deletion strains, locus YNL197C, strain WHI3, stronger effect = lower value): 0.989
- normalized growth (S. cerevisiae deletion strains, locus YNL209W, strain ssb2, stronger effect = lower value): 0.976
- normalized growth (S. cerevisiae deletion strains, locus YNL224C, strain SQS1, stronger effect = lower value): 1
- normalized growth (S. cerevisiae deletion strains, locus YNL233W, strain BNI4, stronger effect = lower value): 1.03
- normalized growth (S. cerevisiae deletion strains, locus YNL248C, strain rpa49, stronger effect = lower value): 0.882 (active)
- normalized growth (S. cerevisiae deletion strains, locus YNL250W, strain rad50, stronger effect = lower value): 0.819 (active)
- normalized growth (S. cerevisiae deletion strains, locus YNL271C, strain bni1, stronger effect = lower value): 0.967
- normalized growth (S. cerevisiae deletion strains, locus YNL298W, strain CLA4, stronger effect = lower value): 0.896 (active)
- normalized growth (S. cerevisiae deletion strains, locus YNL307C, strain MCK1, stronger effect = lower value): 0.983
- normalized growth (S. cerevisiae deletion strains, locus YNL322C, strain KRE1 (second series), stronger effect = lower value): 0.943
- normalized growth (S. cerevisiae deletion strains, locus YNR049C, strain mso1, stronger effect = lower value): 0.959
- normalized growth (S. cerevisiae deletion strains, locus YNR052C, strain pop2, stronger effect = lower value): 0.985
- normalized growth (S. cerevisiae deletion strains, locus YOL006C, strain TOP1, stronger effect = lower value): 1.11
- normalized growth (S. cerevisiae deletion strains, locus YOL012C, strain htz1): 1.27
- normalized growth (S. cerevisiae deletion strains, locus YOL147C, strain pex11, stronger effect = lower value): 0.99
- normalized growth (S. cerevisiae deletion strains, locus YOR001W, strain rrp6, stronger effect = lower value): 1.03
- normalized growth (S. cerevisiae deletion strains, locus YOR061W, strain CKA2, stronger effect = lower value): 0.969
- normalized growth (S. cerevisiae deletion strains, locus YOR069W, strain VPS5, stronger effect = lower value): 0.975
- normalized growth (S. cerevisiae deletion strains, locus YOR070C, strain gyp1, stronger effect = lower value): 0.984
- normalized growth (S. cerevisiae deletion strains, locus YOR080W, strain dia2, stronger effect = lower value): 0.963
- normalized growth (S. cerevisiae deletion strains, locus YOR083W, strain WHI5 (second series), stronger effect = lower value): 0.99
- normalized growth (S. cerevisiae deletion strains, locus YOR083W, strain WHI5, stronger effect = lower value): 0.94
- normalized growth (S. cerevisiae deletion strains, locus YOR106W, strain vam3, stronger effect = lower value): 0.918
- normalized growth (S. cerevisiae deletion strains, locus YOR136W, strain idh2, stronger effect = lower value): 0.987
- normalized growth (S. cerevisiae deletion strains, locus YOR144C, strain elg1, stronger effect = lower value): 0.987
- normalized growth (S. cerevisiae deletion strains, locus YOR184W, strain ser1, stronger effect = lower value): 0.976
- normalized growth (S. cerevisiae deletion strains, locus YOR231W, strain MKK1, stronger effect = lower value): 0.84 (active)
- normalized growth (S. cerevisiae deletion strains, locus YOR265W, strain rbl2, stronger effect = lower value): 0.969
- normalized growth (S. cerevisiae deletion strains, locus YOR270C, strain vph1, stronger effect = lower value): 0.986
- normalized growth (S. cerevisiae deletion strains, locus YOR290C, strain snf2, stronger effect = lower value): 0.935
- normalized growth (S. cerevisiae deletion strains, locus YOR316C, strain cot1, stronger effect = lower value): 0.976
- normalized growth (S. cerevisiae deletion strains, locus YPL051W, strain arl3, stronger effect = lower value): 0.997
- normalized growth (S. cerevisiae deletion strains, locus YPL055C, strain LGE1, stronger effect = lower value): 0.992
- normalized growth (S. cerevisiae deletion strains, locus YPL078C, strain atp4, stronger effect = lower value): 0.952
- normalized growth (S. cerevisiae deletion strains, locus YPL106C, strain sse1, stronger effect = lower value): 0.899
- normalized growth (S. cerevisiae deletion strains, locus YPL240C, strain hsp82, stronger effect = lower value): 0.988
- normalized growth (S. cerevisiae deletion strains, locus YPL241C, strain CIN2, stronger effect = lower value): 0.997
- normalized growth (S. cerevisiae deletion strains, locus YPL256C, strain CLN2, stronger effect = lower value): 0.857
- normalized growth (S. cerevisiae deletion strains, locus YPR119W, strain clb2, stronger effect = lower value): 0.985
- normalized growth (S. cerevisiae deletion strains, locus YPR141C, strain kar3, stronger effect = lower value): 0.99
- normalized growth (S. cerevisiae deletion strains, locus YPR163C, strain tif3, stronger effect = lower value): 0.984
- normalized growth (S. cerevisiae deletion strains, locus YPR167C, strain met16, stronger effect = lower value): 0.994
- normalized growth (S. cerevisiae deletion strains, strain wtn01, stronger effect = lower value): 0.993
- normalized growth (S. cerevisiae strains, strain wild type, stronger effect = lower value): 0.984
